Source: PubChem BioAssay AID1159580 (chemical genetic matrix, 2015)
Out of some 5,500 compounds screened, about 2,000 (36%) were called active. Another 18% or so got no clear call; they are omitted. Cut-off read from the data, not from the text of the source: active = normalized growth mostly below about 0.91 (no sharp cut-off); inconclusive = no clear call, values can overlap the other calls; inactive = mostly above about 0.92. Some of the results follow.

Test: chemical genetic growth profiling, strain panel (AID 1159580);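 note: tested at 20 µM; growth read once vehicle control cultures reached saturation at 30 °C; 1 = growth at the plate median or of vehicle wells; lower values mean less growth of the strain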
Details: S. cerevisiae deletion strains, growth OD
[1] = locus YAL040C, strain CLN3, stronger effect = lower value
[2] = locus YCL061C, strain MRC1 (second series), stronger effect = lower value
[3] = locus YDR150W, strain NUM1, stronger effect = lower value
[4] = locus YDR363W, strain ESC2, stronger effect = lower value
[5] = locus YER002W, strain NOP16, stronger effect = lower value
[6] = locus YMR307W, strain GAS1, stronger effect = lower value
[7] = locus YNL153C, strain GIM3, stronger effect = lower value
[8] = locus YNL175C, strain NOP13, stronger effect = lower value
[9] = locus YNL224C, strain SQS1, stronger effect = lower value
[10] = locus YNL322C, strain KRE1, stronger effect = lower value
[11] = locus YOR083W, strain WHI5 (second series), stronger effect = lower value

Measured: normalized growth

C[C@]12CCC(=O)C=C1CC[C@@H]1[C@@H]2[C@@H](O)C[C@@]2(C)[C@H]1CC[C@]2(O)C(=O)CO
inactive: locus YAL013W, strain DEP1, stronger effect = lower value 1 | [1] 0.989 | [2] 1 | [3] 0.993 | [4] 1.02 | [5] 0.986 | [6] 1.01 | [7] 1.01 | [8] 0.99 | [9] 0.995 | [10] 1 | [11] 1.01

C[C@]12Cc3cn4c(nc3C=C1CCC1C2CC[C@@]2(C)[C@H]1CC[C@@]2(O)C#N)nc1ccccc14 (stereo partly drawn)
inactive: [2] 0.99 | [3] 1 | [4] 0.975 | locus YGR229C, strain SMI1, stronger effect = lower value 0.937 | locus YJR075W, strain HOC1, stronger effect = lower value 0.963 | [6] 0.936 | locus YNL197C, strain WHI3, stronger effect = lower value 0.911 | [10] 0.938 | locus YPL055C, strain LGE1, stronger effect = lower value 0.966 | locus YPL241C, strain CIN2, stronger effect = lower value 0.996
active: [1] 0.88 | [5] 0.264 | [7] 0.63 | [8] 0.229 | [9] 0.799 | [11] 0.852
